Assay results: PubChem BioAssay (NCI)
Compounds without any hit were thinned out: in the full panel of roughly 83,000, 20% have a hit.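 The endpoint reported here, percent growth, reads 100 for growth as untreated, 0 for no net growth and -100 for all cells dead.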

Assays:
Test in all cases: NCI-60 one-dose screen, 48 h (100 = growth as untreated, 0 = no growth, -100 = all killed)
Conditions in all cases: 10 µM; active = growth percent below 10; inactive = the rest
RPMI-8226 leukemia = test system: RPMI-8226 leukemia
OVCAR-8 ovarian = test system: OVCAR-8 ovarian
OVCAR-5 ovarian = test system: OVCAR-5 ovarian
OVCAR-4 ovarian = test system: OVCAR-4 ovarian
SK-OV-3 ovarian = test system: SK-OV-3 ovarian
IGROV1 ovarian = test system: IGROV1 ovarian
OVCAR-3 ovarian = test system: OVCAR-3 ovarian
HS 578T breast = test system: HS 578T breast
NCI/ADR-RES ovarian = test system: NCI/ADR-RES ovarian

Measured: growth

CCCC(=O)c1cc(C)ccc1OC
inactive: RPMI-8226 leukemia 110% | OVCAR-8 ovarian 111% | OVCAR-5 ovarian 101% | OVCAR-4 ovarian 106% | SK-OV-3 ovarian 109% | IGROV1 ovarian 94.1% | OVCAR-3 ovarian 112% | HS 578T breast 118% | NCI/ADR-RES ovarian 112%

CCOC(=O)CCCS(C)(=O)=O
inactive: RPMI-8226 leukemia 124% | OVCAR-8 ovarian 108% | OVCAR-5 ovarian 97.4% | OVCAR-4 ovarian 103% | SK-OV-3 ovarian 103% | IGROV1 ovarian 120% | OVCAR-3 ovarian 127% | HS 578T breast 101% | NCI/ADR-RES ovarian 103%

CS(=O)CC1=NC(=N)N=C1CS(C)=O (stereo not given)
inactive: RPMI-8226 leukemia 107% | OVCAR-8 ovarian 99.9% | OVCAR-5 ovarian 111% | OVCAR-4 ovarian 103% | SK-OV-3 ovarian 108% | IGROV1 ovarian 113% | OVCAR-3 ovarian 118% | HS 578T breast 89.9% | NCI/ADR-RES ovarian 103%

C=C[Si](OC(C)=O)(OC(C)=O)OC(C)=O
inactive: RPMI-8226 leukemia 95.9% | OVCAR-8 ovarian 109% | OVCAR-5 ovarian 115% | OVCAR-4 ovarian 110% | SK-OV-3 ovarian 96.7% | IGROV1 ovarian 97.2% | OVCAR-3 ovarian 108% | HS 578T breast 107% | NCI/ADR-RES ovarian 104%

Cc1cc2nc(CC(=O)c3cccc([N+](=O)[O-])c3)c(=O)[nH]c2cc1C
inactive: RPMI-8226 leukemia 88.4% | OVCAR-8 ovarian 92.7% | OVCAR-5 ovarian 92.1% | OVCAR-4 ovarian 89.4% | SK-OV-3 ovarian 108% | IGROV1 ovarian 91.4% | OVCAR-3 ovarian 102% | HS 578T breast 72.6% | NCI/ADR-RES ovarian 83.9%

OCCN(CCO)C(=S)S
inactive: RPMI-8226 leukemia 111% | OVCAR-8 ovarian 100% | OVCAR-5 ovarian 120% | OVCAR-4 ovarian 118% | SK-OV-3 ovarian 127% | IGROV1 ovarian 111% | OVCAR-3 ovarian 121% | HS 578T breast 99.7% | NCI/ADR-RES ovarian 105%

O=C(NCCNC(=O)c1ccc(Cl)cc1Cl)c1ccc(Cl)cc1Cl
inactive: RPMI-8226 leukemia 97.8% | OVCAR-8 ovarian 94.7% | OVCAR-5 ovarian 119% | OVCAR-4 ovarian 104% | SK-OV-3 ovarian 98.7% | IGROV1 ovarian 100% | OVCAR-3 ovarian 111% | HS 578T breast 107% | NCI/ADR-RES ovarian 97.6%

CNC(=S)NC(C)(C)C
inactive: RPMI-8226 leukemia 93.2% | OVCAR-8 ovarian 99.8% | OVCAR-5 ovarian 121% | OVCAR-4 ovarian 113% | SK-OV-3 ovarian 105% | IGROV1 ovarian 105% | OVCAR-3 ovarian 124% | HS 578T breast 104% | NCI/ADR-RES ovarian 105%

O=C(NCc1ccco1)Nc1c(Cl)cc(Cl)cc1Cl
inactive: RPMI-8226 leukemia 100% | OVCAR-8 ovarian 101% | OVCAR-5 ovarian 97.7% | OVCAR-4 ovarian 88.4% | SK-OV-3 ovarian 103% | IGROV1 ovarian 105% | OVCAR-3 ovarian 112% | HS 578T breast 109% | NCI/ADR-RES ovarian 101%

Nc1nc2c(c(-c3nc(N)nc4c3CCc3ccccc3-4)n1)CCc1ccccc1-2
inactive: RPMI-8226 leukemia 105% | OVCAR-8 ovarian 56.8% | OVCAR-5 ovarian 113% | OVCAR-4 ovarian 101% | SK-OV-3 ovarian 87.2% | IGROV1 ovarian 109% | OVCAR-3 ovarian 115% | HS 578T breast 80.3% | NCI/ADR-RES ovarian 101%

C#C[C@H]1CCCCCC1O (stereo not given in full)
inactive: RPMI-8226 leukemia 97.2% | OVCAR-8 ovarian 111% | OVCAR-5 ovarian 115% | OVCAR-4 ovarian 120% | SK-OV-3 ovarian 110% | IGROV1 ovarian 107% | OVCAR-3 ovarian 113% | HS 578T breast 101% | NCI/ADR-RES ovarian 101%

c1csc(-c2cc(-c3cc(-c4cccs4)[nH]n3)n[nH]2)c1
inactive: RPMI-8226 leukemia 94.6% | OVCAR-8 ovarian 104% | OVCAR-5 ovarian 104% | OVCAR-4 ovarian 101% | SK-OV-3 ovarian 97% | IGROV1 ovarian 89.3% | OVCAR-3 ovarian 118% | HS 578T breast 74.6% | NCI/ADR-RES ovarian 99.5%

COc1ccc(C2(O)CCCCC2)cc1
inactive: RPMI-8226 leukemia 95.6% | OVCAR-8 ovarian 107% | OVCAR-5 ovarian 111% | OVCAR-4 ovarian 112% | SK-OV-3 ovarian 107% | IGROV1 ovarian 111% | OVCAR-3 ovarian 116% | HS 578T breast 93.5% | NCI/ADR-RES ovarian 104%

O=C(Nc1ccccc1C(=O)NCC1CC1)c1cccs1
inactive: RPMI-8226 leukemia 97.4% | OVCAR-8 ovarian 99.4% | OVCAR-5 ovarian 99.9% | OVCAR-4 ovarian 98.7% | SK-OV-3 ovarian 110% | IGROV1 ovarian 118% | OVCAR-3 ovarian 117% | HS 578T breast 114% | NCI/ADR-RES ovarian 101%

CC(=O)CC(=O)N(C)C
inactive: RPMI-8226 leukemia 97.9% | OVCAR-8 ovarian 101% | OVCAR-5 ovarian 104% | OVCAR-4 ovarian 101% | SK-OV-3 ovarian 108% | IGROV1 ovarian 109% | OVCAR-3 ovarian 112% | HS 578T breast 98.3% | NCI/ADR-RES ovarian 100%
